The structures appear in SMILES notation. Screen size: about 200,000 compounds; about 18,000 (9%) were called active. The list comes from a sample in which actives are over-represented; it also holds similar structures and randomly drawn compounds. Unmarked numbers belong to inactive results. Cut-off read from the data, not from the text of the source: active = inhibition above about 50%; inactive = the rest.

The nature of this assay: antileishmanial activity against promastigotes – primary screen (AID 1063).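 Note: promastigotes grown with compound for 44 hours at 28 °C.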 The conditions noted are these: Leishmania major promastigotes, resazurin fluorescence viability; at 10 µM; hits give high values.
With `O=C(CN1C(=O)/C(=C/c2ccccc2F)Sc2ccccc21)NCc1cccnc1`, the inhibition was 19.2%.
As for `CC(=O)Nc1nc2ccccc2n1Cc1ccc(C)cc1`, the inhibition was 88.6% (active).
In the case of `CCc1ccc(OCC(=O)OCC(=O)c2c(N)n(C)c(=O)n(C)c2=O)cc1`, the inhibition was -8.87%.
`Cc1ccc(-c2n[nH]c(=S)n2/N=C/c2cc3c(cc2[N+](=O)[O-])OCO3)cc1`: the inhibition is -0.37%.
The result for `O=C(Nc1ccc(Cl)cc1)C1c2cccc[n+]2CC(=O)N1Cc1ccc2c(c1)OCO2` (stereo unspecified) reads -2.66%; that for `CCN1CCN(C(=O)C2(NC(=O)Nc3cccc(F)c3)CCCCC2)CC1`, 29.9%; that for `CCOC(=O)C1=C(C)Nc2sc(C(=O)c3ccc(Br)cc3)c(N)c2C1c1ccc(C(=O)OC)cc1` (stereo unspecified), 94.8% (active).
For `COc1ccccc1N1CCN(C(=O)c2c(-c3c(Cl)cccc3Cl)noc2C)CC1` the value was 98.5% (active); for `COc1ccc(NC(=O)CN(Cc2ccccc2)S(C)(=O)=O)cc1OC`, -6.14%.
The result for `O=C(Nc1ccccc1)Nc1nc2ccccc2s1` reads -0.32%.
Regarding `C(=N\N1CCN(c2ccccn2)CC1)/C1=C(N2CCOCC2)C(=C/c2ccccc2)/CC1`, the inhibition is 15.2%.
For the molecule `CN(C)CCCN(C(=O)COc1ccccc1)c1nc2c(Cl)cccc2s1`, the inhibition was 1.9%.
Regarding `CCCn1nc(Oc2nc(NC(C)C)nc(N(C)C)n2)ccc1=O`, the inhibition was 7.02%.
As for `CC(C)(C)c1cnnn1-c1ccc([N+](=O)[O-])cc1`, the inhibition is -0.24%.
For `CCOC(=O)C1CCCN(C(=O)c2cccc(S(=O)(=O)N3CCOCC3)c2)C1` (stereo unspecified) the value was -6.48%; for `Cc1c(C(=O)Nc2cccc(-c3nnc4n3CCCCC4)c2)oc2ccccc12`, 27.1%; for `CC(=O)N1CCN(c2cccc(C)c2C)CC1`, -2.3%.
For the molecule `COCCNc1nc2nonc2nc1N1CCCC1c1nccs1` (stereo unspecified), the inhibition is -4.44%.
For `Cc1ccccc1NC(=O)NC1(C(=O)N2CCCC2)CCCCC1` the value was -6.94%; for `COC(=O)C1=C(Nc2ccc(C)cc2)C=C(C)C(C(=O)OC)C1c1ccc(F)cc1` (stereo unspecified), 52.4% (active); for `Cc1ccc(CN2CCN(Cc3cn(C)nc3-c3ccccc3)CC2CCO)o1` (stereo unspecified), -3.67%.
On to `COc1ccc(NS(=O)(=O)c2ccc(NC(C)=O)cc2)cc1OC`, for which the inhibition was -3.17%.
Regarding `C/C(=N\NC(=O)c1cccc(N2CCCC2=O)c1)c1ccc(N)cc1`, the inhibition is -3.01%.
As to `O=C(CSc1ccsc1[N+](=O)[O-])N1CCCCC1`, the inhibition is 14.2%.
For the molecule `Cc1ccccc1NC(=S)N(CCCN1CCOCC1)Cc1cccs1`, the inhibition is 61.8% (active).
For `COc1ccc(C)cc1NC(=O)C(Sc1ccccc1)c1ccccc1` (stereo unspecified) the value was 3.92%; for `CC(/C=N/NC(=O)c1ccncc1)=C\c1ccco1`, -2.49%; for `COC(=O)c1ccc(NC(=O)CSc2nnc(-c3ccncc3)n2C)cc1`, 5.08%.
For the molecule `COc1cc2[nH]c(=S)n(Cc3ccc(F)cc3)c(=O)c2cc1OC`, the inhibition was -5.46%.
As to `CC1CCN(c2ccc(C(=O)NCc3ccc4c(c3)OCO4)cc2[N+](=O)[O-])CC1`, the inhibition was 1.95%.
As to `COC(=O)C1=C(C)N(c2ccc(C)cc2)/C(=C/c2ccc(O)cc2)C1=O`, the inhibition is 97.8% (active).
Consider `C/C(N)=C(/C#N)C(=O)COC(=O)c1cc(-c2ccccc2)nc2ccc(Br)cc12`, for which the inhibition was -4.87%.
Regarding `O=C(NCC1CCN(Cc2ccccc2Cl)CC1)Nc1cccc(Cl)c1`, the inhibition was 76.4% (active).
For `CCOC(=O)CSc1nnc(-c2ccc([N+](=O)[O-])cc2)o1`, the inhibition is -7%.
Take `COc1cccc(/C=C2\SC(=N)N(c3ccc(F)cc3)C2=O)c1`: the inhibition is 5.76%.
As to `O=C(c1cccnc1)N(c1cc2sc(=O)oc2c2ccccc12)S(=O)(=O)c1ccccc1`, the inhibition was 99.2% (active).
Consider `Cc1cc(C)n(CCNCc2c(C(=O)N3C[C@@H](C)O[C@@H](C)C3)nc3ccc(Cl)cn23)n1`, for which the inhibition was -6.81%.
Take `CC(C)(C)n1nc2c(c1NC(=O)c1cc3ccccc3o1)CSC2`: the inhibition was 1.01%.
As to `CCC1SC(CC)C(=O)N(CC(=O)NC2CCCCC2)C1=O` (stereo unspecified), the inhibition is -5.41%.
The result for `CC1=CC=CC2=N/C(=N\S(=O)(=O)c3ccc(F)cc3F)c3ccccc3CN12` reads 2.41%; that for `COc1ccc2nc(/N=C(\N)NC(=O)Nc3ccccc3)nc(C)c2c1`, 99.9% (active); that for `NS(=O)(=O)c1ccc(NC(=S)NC(=O)c2cccc(Br)c2)cc1`, 1.9%.
In the case of `Cc1nc2cc(NCc3cccs3)ccc2n1C`, the inhibition is 9.59%.
As for `CC(=O)NCC(=O)N(Cc1ccco1)C1(C(=O)NC2CCCC2)CCCCC1`, the inhibition was 1.81%.
For `CN(C)c1ccc(/C=N/NC(=O)c2ccc(Cn3cc(Br)cn3)o2)cc1`, the inhibition is 3.04%.
Take `O=C(N/N=C/c1ccc([N+](=O)[O-])cc1)C(=O)N1CCCC1`: the inhibition is -5.07%.
In the case of `COC(=O)CN1C(=O)N/C(=C/c2ccc(OC)c(C)c2OC)C1=O`, the inhibition was -9.01%.
Turning to `CC(=O)NC(NC(=S)Nc1c(C)n(C)n(-c2ccccc2)c1=O)C(Cl)(Cl)Cl` (stereo unspecified), the inhibition is -10.3%.
On to `COc1cc(C=O)c(Br)cc1OCC(=O)NCc1ccccc1`, for which the inhibition is 4.2%.
`Cc1ccc(-c2nnc(SCC(=O)N/N=C/c3cccs3)n2-c2ccc(C)cc2)cc1`: the inhibition is 32%.
Turning to `COCCCNC(=O)/C=C/c1ccc(OCc2c(F)cccc2Cl)cc1`, the inhibition was 16%.
For the molecule `CSCCC(NC(=O)c1cc([N+](=O)[O-])cc([N+](=O)[O-])c1)c1nc2ccccc2[nH]1` (stereo unspecified), the inhibition is 96.8% (active).
For `CC(C)NC(=O)C(=O)NCCN1CCN(S(=O)(=O)c2ccc(Cl)cc2)CC1` the value was -8.08%.
For `Cc1cc(Oc2ccc(Cl)cc2)nc(SCC(=O)c2ccccc2)n1`, the inhibition is 95.7% (active).
With `CC(=O)Nc1ccc(S(=O)(=O)Nc2ccc(-c3ccc4nnc(C)n4n3)cc2)cc1`, the inhibition was -6.31%.
`CN1C(=O)/C(=N/OC(=O)c2ccccc2Br)c2ccccc21`: the inhibition is -16.5%.
`CC(C)(C)C(=O)Cn1c(NCCO)nc2ccccc21`: the inhibition is -7.58%.
As to `CCCCC(CCC(=O)Nc1ccc(C(=O)OCC)cc1)C(=O)O` (stereo unspecified), the inhibition is -9.84%.
On to `CCN1CCCC1CNc1ncnc2c1[nH]c1ccc(F)cc12` (stereo unspecified), for which the inhibition is 78.6% (active).
Turning to `Cc1cccn2c(=O)c3cc(C#N)c(=NC(=O)c4cccnc4)n(CC4CCCO4)c3nc12` (stereo unspecified), the inhibition was 16.8%.
As for `O=C(CN1CCN(c2ccc(Cl)cc2)CC1)NCc1cccs1`, the inhibition is -4.73%.
